Screening results deposited in PubChem BioAssay by Broad Institute.
esBAF inh – inhibitors of esBAF chromatin remodeling in mouse ES cells; Bmi1-luciferase knock-in reporter, 24 h; 100% = twice the neutral-well signal; reporter increase, % at 12.5 µM; actives 2% (n = 350,000); in the data active means activation above about 40%; inconclusive means no clear call, values can overlap the other calls;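 further: 0% = median of the plate's neutral control wells and 100% = double that signal; a rise in the Bmi1 reporter signal indicates esBAF inhibition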
MITF TRPM1 HTS – increases MITF-driven TRPM1 promoter luciferase signal; SK-MEL-5 TRPM1-promoter luciferase, 24 h; % of positive control, neutral wells = 0; activation, % at 12.5 µM; actives 0.75% (n = 300,000); AID 588334;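 active means mean activation of at least 80% with every replicate also reaching 80%; inconclusive means mean reaches 80% but some replicate falls short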;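 further: 0% = neutral control wells and 100% = parthenolide positive control wells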
PAX8 inh HTS – lowers PAX8-driven luciferase in RMG-I cells; RMG-I TPO-luciferase reporter, SteadyGlo, 24 h; inhibition, % at 12.6 µM; actives 1.2% (n = 360,000); AID 652154;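 active means mean replicate inhibition at least 60% with every replicate also reaching 60%; inconclusive means only one of the two criteria is met; inactive means mean below 60% and not all replicates reaching 60%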;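 further: luciferase light reporting Pax8 driven TPO promoter activity; plate controls were median of neutral control wells for no effect and mitoxantrone controls for full effect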
MITF TRPM1 inh – MITF TRPM1 promoter inhibition in SK-MEL-5 cells. actives 0.83% (n = 330,000). SK-MEL-5 TRPM1 promoter luciferase, 24 h. inhibition, % at 12.5 µM;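 active means mean inhibition across replicates of 60% or more, whatever share of single replicates reaches that level; inconclusive means some that reach 60%, reason not given; inactive means mean inhibition across replicates below 60%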
Wnt act – activates Wnt/beta-catenin signaling in a reporter cell assay. activator, plate reader. activation, % at 9.35 µM. actives 1.2% (n = 300,000); in the data active means activation above about 30%, passing the limit was not always enough; inconclusive means no clear call, values can overlap the other calls;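 further: 0% = neutral control wells and 100% = positive control wells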
EWS-Fli inh – inhibitors of EWS/Fli oncoprotein transcriptional activity | A673 NR0B1-luciferase reporter, viability-normalised | inhibition, % at 12.6 µM | actives 0.67% (n = 350,000) | AID 651661;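 active means mean inhibition of at least 50% after viability correction, with every replicate also passing that limit; inconclusive means mean reaches 50% but only one of two replicates passes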;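 further: firefly luciferase signal divided by Alamar Blue viability fluorescence both relative to DMSO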
The depositor's hits bear a star; ? = inconclusive; nt = not tested or not shown; ! = a repeat was not active. Only some compounds are listed: those with a hit (about 4% of all), similar ones and a draw of the others.

SMILES | esBAF inh | MITF TRPM1 HTS | PAX8 inh HTS | MITF TRPM1 inh | Wnt act | EWS-Fli inh
COc1cccc(S(=O)(=O)Nc2ccc3c(c2)[C@@H]2C[C@H](CC(=O)NCc4ccc(Cl)cc4)O[C@@H](CO)[C@@H]2O3)c1 | -21 | nt | 62* | nt | nt | 23
Cc1noc(C)c1S(=O)(=O)Nc1ccc2c(c1)C(=O)N([C@H](C)CO)C[C@H](C)[C@H](CN(C)Cc1ccc(C(=O)O)cc1)OCCCC[C@H](C)O2 | -4 | nt | -2 | nt | nt | -8
CCCOC(=O)c1ccc2c(c1)C(=O)N(c1ccccc1)C2=O | 58* | -4 | nt | -3 | nt | nt
COc1ccccc1Cc1c(-c2ccc(OC)c(OC)c2)nc2ccc(Cl)cn12 | -4 | nt | 1 | nt | -2 | -22
C[C@@H](NC(=O)C[C@@H]1CC[C@@H](NC(=O)C2CC2)[C@H](CO)O1)c1ccccc1 | -1 | nt | -11 | nt | nt | 0
Oc1ccccc1OCc1nc2ccccc2s1 | 41* | 74 | nt | -74 | nt | nt
CNC1=C(N(C(C)=O)c2ccc(Br)cc2)C(=O)c2ccccc2C1=O | nt | -106 | 105* | 107* | -22 | nt
C[C@@H]1CN([C@H](C)CO)C(=O)c2cc(Br)cnc2O[C@H]1CN(C)CC1CCCC1 | -8 | nt | nt | nt | nt | -18
NC(=O)c1cc2c3ccccc3ccn2c1-c1ccccc1 | 49* | -22 | -28 | 23 | ? | 46
Cc1ccc(C(=O)CNc2ccc(C)c(Cl)c2)cc1 | nt | 37 | -29 | -35 | nt | nt
CC(=O)N(c1nnc(-c2cccc(C)c2)s1)C1CCCC1 | 52* | nt | -147 | -57 | 9 | -68
CCCNC(=O)Nc1ccc2c(c1)C(=O)N(C)C[C@@H](OC)[C@H](C)CN(Cc1ccncc1)[C@@H](C)CO2 | 4 | nt | -2 | nt | nt | 2
C[C@@H]1CN([C@H](C)CO)C(=O)c2cccc(NS(C)(=O)=O)c2O[C@@H]1CN(C)S(=O)(=O)c1cn(C)cn1 | 0 | nt | nt | nt | nt | -4
C[C@H]1CN([C@@H](C)CO)C(=O)c2cccc(NC(=O)NC3CCCCC3)c2O[C@@H]1CN(C)S(=O)(=O)c1ccc(Cl)cc1 | -9 | nt | -1 | nt | nt | 14
CCOC(=O)c1c(C)c(C(=O)Nc2ccc(N(C)C)cc2)c(C)n1CC | 47* | -21 | nt | 21 | -3 | 2
C[n+]1c2n(c3ccccc31)N=C(c1ccc(-c3ccccc3)cc1)CS2 | nt | -80 | 96* | 82* | 6 | 43
CCOc1ccccc1C(=O)Nc1cccc(-c2ccc(N3CCOCC3)nn2)c1 | 63* | 111* | -182 | -105 | ? | -97
O=[N+]([O-])c1nn(-c2ccc3c(c2)OCCO3)n(O)c1=NCCCO | 14 | nt | -31 | 7 | 41* | nt
C[C@@H](NC(=O)C[C@@H]1C=C[C@H](NC(=O)CN2CCOCC2)[C@@H](CO)O1)c1ccccc1 | -1 | nt | -10 | nt | nt | -4
COc1cccc(C2=CC(=O)C[C@H](c3ccc4c(c3)OCO4)C2)c1OC | 43* | 57 | nt | -52 | nt | nt
S=c1nc(Cc2ccccc2)[nH]c2ccccc12 | 15 | -7 | 19 | 8 | -1 | -53
CCOC(=O)CCCC(=O)Nc1ncnc2c1C(c1ccccc1)c1c(ccc3ccccc13)O2 (centres undefined) | 5 | -1 | 20 | -2 | -4 | 5
COc1ccccc1-c1cc(C(F)(F)F)nc(S(=O)(=O)CCCC(=O)N2CCCCC2C)n1 (centres undefined) | -12 | -90 | 9 | 91* | -22 | nt
O=C(C[C@@H]1C[C@H]2c3cc(NC(=O)Nc4ccccc4)ccc3O[C@H]2[C@H](CO)O1)NCc1cccc(F)c1 | 4 | nt | 15 | nt | nt | 0
COc1ccc(NC(=O)/C=C/c2ccccc2)cn1 | 42* | 122* | -172 | -112 | nt | nt
SMILES | esBAF inh | MITF TRPM1 HTS | PAX8 inh HTS | MITF TRPM1 inh | Wnt act | EWS-Fli inh
CCS(=O)(=O)Nc1ccc2c(c1)C(=O)N(C)[C@@H]1CC[C@@H](CC(=O)Nc3ccccc3)O[C@@H]1CO2 | 2 | nt | -11 | nt | nt | 1
O=C(Nc1ccncc1)c1ccc2ncsc2c1 | 71* | 29 | -77 | -26 | -2 | -3
COc1ccc(-n2nc3c(N4CCC(C(=O)NCc5ccco5)CC4)nnc(C)c3c2C)cc1 | -1 | 0 | nt | 0 | nt | nt
O=C(c1ccoc1)N1CCN(c2cc(-c3ccncc3)nc3cc(-c4cccc(Cl)c4)nn23)CC1 | 0 | nt | 34 | nt | -2 | 12
CCC(=O)N1CCCCN2[C@H](CO)[C@@H](c3ccc(C#Cc4ccccc4)cc3)[C@H]2C1 | nt | nt | -3 | nt | nt | -18
COc1ccc(NC(=O)c2cccs2)c([N+](=O)[O-])c1 | 86* | 46 | nt | -46 | nt | nt
CO[C@H](CN(C)S(=O)(=O)c1cccc(Cl)c1)[C@H](C)CN([C@H](C)CO)S(=O)(=O)c1cccc(Cl)c1 | 7 | nt | nt | nt | nt | 18
CC(C)CN(CC(C)C)C(=O)c1cc2c(=O)n3ccccc3nc2s1 | 1 | -1 | 7 | -1 | 0 | 14
Cc1ccc(S(=O)(=O)N2C[C@H]3n4c(=O)ccc(=O)n4C[C@H](OC(=O)NCC4CCCCC4)[C@@]3(O)C2)cc1 | -84 | nt | 73* | nt | 0 | 40
CO[C@H]1CN(C)C(=O)c2cc(NS(C)(=O)=O)ccc2OC[C@@H](C)N(Cc2cccnc2)C[C@H]1C | -4 | nt | nt | nt | nt | -9
COC(=O)c1ccc(CSc2n[nH]c(=S)s2)o1 | 5 | nt | nt | 7 | -4 | nt
C[C@@H]1CCCCO[C@@H](CN(C)Cc2ccc(C(F)(F)F)cc2)[C@@H](C)CN([C@@H](C)CO)C(=O)c2cc(NC(=O)Cc3ccccc3)ccc2O1 | 10 | nt | 52 | nt | nt | -9
COc1ccc2nc(N3CCCC(C(=O)NCCc4ccc(OC)c(OC)c4)C3)sc2c1 (centres undefined) | 53* | 37 | -152 | -30 | 3 | -56
C[C@@H]1CCCCO[C@@H](CN(C)S(=O)(=O)c2cccs2)[C@H](C)CN([C@H](C)CO)C(=O)c2cc(NC(=O)Nc3ccccc3)ccc2O1 | 5 | nt | 32 | nt | nt | 6
Cc1ccc(-c2ccc3c(c2)O[C@@H](CN(C)C(=O)Nc2ccc(F)cc2)[C@H](C)CN([C@H](C)CO)S3(=O)=O)cc1 | 0 | nt | nt | nt | nt | 29
Cc1ccc(-n2nc3ccc(N)cc3n2)cc1C | -19 | -20 | -14 | 27 | 31* | 46
CCCC#Cc1cnc2c(c1)C(=O)N([C@H](C)CO)C[C@@H](C)[C@@H](CN(C)C(=O)Cc1ccncc1)O2 | 2 | nt | nt | nt | nt | 8
CC1CCN(c2nc3ccc(C(=O)NCCCN4CCCCC4C)cc3s2)CC1 (centres undefined) | 72* | nt | 19 | nt | 1 | -47
Cc1cccc(NC(=O)c2ccc3c(c2)OCCO3)c1C | 55* | 113* | -140 | -109 | 6 | -100
COc1ccccc1-c1ccc2c(c1)O[C@H](CN(C)S(=O)(=O)c1ccc(F)cc1)[C@@H](C)CN([C@@H](C)CO)S2(=O)=O | -4 | nt | 53 | nt | nt | -1
CCOC(=O)c1c(C)[nH]c(N=Nc2ccccc2C)c1C | 48* | 79 | nt | -76 | nt | nt
Cc1ccc(S(=O)(=O)N(C)C[C@@H]2Oc3ccc(NS(=O)(=O)c4cn(C)cn4)cc3CC(=O)N([C@H](C)CO)C[C@@H]2C)cc1 | 0 | nt | 1 | nt | nt | -6
C[C@@H]1CN([C@H](C)CO)C(=O)c2cc(-c3cncnc3)cnc2O[C@@H]1CN(C)C(=O)Cc1ccccn1 | -2 | nt | nt | nt | nt | 1
C[C@@H]1CN([C@H](C)CO)C(=O)c2c(c3ccccc3n2C)-c2ccccc2CO[C@H]1CN(C)C(=O)Nc1cccc(C(F)(F)F)c1 | nt | nt | 79* | nt | nt | 8
C[C@H]1CCCCO[C@H](CN(C)CC2CCCCC2)[C@@H](C)CN([C@@H](C)CO)C(=O)c2cc(NC(=O)Nc3ccc(F)cc3)ccc2O1 | -3 | nt | 68* | nt | nt | 49
O=C1N(CCS(=O)(=O)c2ccccc2)Cc2ccccc2C[C@@]12N=C(c1ccc(OCCCO)cc1)O[C@H]2c1ccccc1 | nt | nt | 94* | nt | nt | 6
